Measurements from PubChem BioAssay AID540259 (Broad Institute, 2011).
Measured potencies and affinities stand elsewhere. Calls of active or inactive are those of the source.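 How the source made its calls: active means cell killing, meaning signal decrease, with fitted half-maximal dose at or below ten times the top valid tested dose; inconclusive means poor fit, or flat curve with 30 to 70% signal loss; inactive means the rest.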

Assay: ATP-based viability loss in HeLa cells – cell-based, CellTiter-Glo luminescence, cherry-pick samples, cytotoxicity control for MITF activator project, dose response (AID 540259);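 further: 0% = DMSO neutral control and -100% = mitoxantrone positive control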
Conditions: 24 h; series mostly up to 35 µM; activity change, negative = cytotoxicity: at the top concentration

Structure (SMILES) | activity change, negative = cytotoxicity
O=S(=O)(c1cccs1)N1CCCc2cccc(O)c21 | -14.1% (inactive)
Cc1ccc(S(=O)(=O)Nc2cccc(-c3ccc(N4CCCCCC4)nn3)c2)cc1 | -18.1% (inactive)
CC(C)c1ccc(CNc2ncc(Br)cn2)cc1 | 10.1% (inactive)
CCc1nnc(NS(=O)(=O)c2ccc(NC(=O)c3cccc(Cl)c3)cc2)s1 | 12.2% (inactive)
Fc1ccccc1Nc1nc2ccccc2o1 | -19.8% (inactive)
CSCC[C@H](NC(=O)[C@@H]1Cc2ccccc2CN1)C(=O)NC[C@H]1CC[C@H](C(=O)O)CC1 | 15.4% (inactive)
O=Cc1ccc(OCc2ccc3ccccc3c2)cc1 | -0.356% (inactive)
CSc1nc2ccc(NC(=O)c3cccs3)cc2s1 | -0.438% (inactive)
Cc1ccc(N2C(=O)S/C(=C/c3cn(C)c4ccccc34)C2=O)cc1 | -2.79% (inactive)
Cc1nn(-c2ccc(N3CCCCC3)nn2)c(C)c1CCC(=O)Nc1cccc(F)c1 | 4.81% (inactive)
c1ccc2c(Nc3nnc(-c4ccncc4)s3)cccc2c1 | 0.946% (inactive)
CC(C)(C)N1C(=O)c2ccc(C(=O)Nc3nccs3)cc2C1=O | 12.9% (inactive)
C/C(=N/NC(=O)c1ccncc1)c1ccc(NC(=O)c2ccc(Cl)cc2Cl)cc1 | 1.99% (inactive)
CCC(C)NC(=O)c1cn(-c2cccc(C)n2)cn1 (configuration not stated) | 17.8% (inactive)
COc1ccc(Nc2nc(N)c3ccccc3n2)c(OC)c1 | -7.04% (inactive)
COC(=O)Cn1c(=NC(=O)c2ccc(Cl)s2)sc2cc(C)ccc21 | -6.41% (inactive)
Cc1cc(C)n2nc(SCN3C(=O)c4ccccc4C3=O)nc2n1 | -0.893% (inactive)
O=C(NCc1ccccn1)Nc1ccc(Br)cc1Cl | 13.2% (inactive)
O=C(Nc1ccccc1)Nc1ccc2nnsc2c1 | -3.18% (inactive)

Structure (SMILES) | activity change, negative = cytotoxicity
CC(C)(C)n1ncc2c(=O)n(CC(=O)c3ccccc3)cnc21 | -10.5% (inactive)
Fc1cc(Br)ccc1COc1ccc(-c2nnco2)cc1 | 6.77% (inactive)
COc1cccc2[nH]c(=O)c(-c3ccccc3)cc12 | 4.93% (inactive)
Cc1ccc(-c2csc(C(C#N)=C3CCCC3)n2)cc1 | -7.26% (inactive)
C#CCSc1nnc(-c2ccc(O)cc2)o1 | 13.9% (inactive)
COc1ccc(NC(=O)c2ccc3c(c2)OCO3)cc1Cl | 1.24% (inactive)
Cc1nc2ccccn2c1C(=O)N/N=C/c1ccc2c(c1)OCO2 | -3.12% (inactive)
O=C(Nc1ccc(C(F)(F)F)cc1)c1ccccc1 | 9.08% (inactive)
C=CCNc1nc(-c2ccc(Cl)cc2)cs1 | -14.9% (inactive)
COc1ccc2ccccc2c1/C=N/Nc1cccc(C(=O)O)c1 | 4.52% (inactive)
CCN(CC)c1ccc(C(=O)NNC(=O)c2cccn2C)cc1 | 6.62% (inactive)
Cc1cccc(NC(=O)c2onc3c2CCCC3)c1C | 3.8% (inactive)
CCN(CC)C(=O)c1cc(-c2ccc(Br)cc2)on1 | 1.25% (inactive)
CCCC(=O)N/C(N)=N/c1nc2ccccc2o1 | 6.9% (inactive)
Nc1nc(CSc2ccccn2)nc(Nc2ccccc2)n1 | 13.2% (inactive)
Cc1nc2c3cnn(-c4ccc(C)c(C)c4)c3ncn2n1 | -8.14% (inactive)
Cn1cccc1C(=O)N/N=C/c1c(Cl)cccc1Cl | 0.429% (inactive)
COc1ccc(-c2cc(C(=O)Nc3ccccc3F)on2)cc1 | 0.171% (inactive)
